AmpC inh detg: AmpC beta-lactamase inhibition with detergent present; AmpC hydrolysis of nitrocefin, absorbance 480 nm, 0.01% Triton; 370,000 compounds, 0.041% hits; AID 485294; P00811; Potency, µM (series often up to 114 µM), most hits filed as inhibitors; further: nearly all actives have a fitted effect of over 25% in size
Target sequence (P00811 whole entry, looked up): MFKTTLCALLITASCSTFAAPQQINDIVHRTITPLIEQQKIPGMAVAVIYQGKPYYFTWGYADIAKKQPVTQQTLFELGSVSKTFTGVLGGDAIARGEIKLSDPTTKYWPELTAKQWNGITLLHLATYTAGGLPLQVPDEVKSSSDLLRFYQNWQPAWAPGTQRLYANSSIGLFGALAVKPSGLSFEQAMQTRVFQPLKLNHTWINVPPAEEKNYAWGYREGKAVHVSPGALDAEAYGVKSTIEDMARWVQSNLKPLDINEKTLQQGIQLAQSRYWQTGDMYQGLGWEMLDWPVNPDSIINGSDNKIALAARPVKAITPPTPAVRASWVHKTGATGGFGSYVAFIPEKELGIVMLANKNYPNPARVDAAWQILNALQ
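20 mM phosphate pH 7.0 + 0.01% (detergent screen) or 0.0001% Triton X-100; 5.3 nM AmpC reagent; cpd preinc 15 min RT; nitrocefin (800 uM stock) to start; A480 q20 s × 4 min; Activity was normalised to no-enzyme and no-compound control wells.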
Vaccinia Venus: inhibitors of vaccinia virus (Venus reporter) | Potency, µM (titrated, usually from 36.5 µM), most hits filed as inhibitors | AID 720580 | Vaccinia virus Venus reporter expression, fluorescence | 330,000 compounds, 0.46% hits; calls by dose curve; tested in A549 cells; further: nearly all actives have a fitted effect of over 30% in size
Vaccinia mCherry: inhibitors of vaccinia virus infection (mCherry reporter signal) | Vaccinia virus mCherry reporter infection, fluorescence | Potency, µM (doses to about 36.5 µM), actives largely listed as inhibitors | 310,000 compounds, 0.63% hits | AID 720579; calls by dose curve; tested in A549 cells; further: nearly all actives have a fitted effect of over 35% in size
SARS PLpro yeast: inhibitors of SARS-CoV papain-like protease in yeast; S. cerevisiae expressing SARS-CoV PLpro, growth rescue; Potency, µM (doses to about 32.9 µM), hits mostly activators; 330,000 compounds, 0.19% hits; calls by dose curve; further: nearly all actives have a fitted effect of over 55% in size
AmpC no deterg: inhibitors of E. coli AmpC beta-lactamase without detergent; P00811; AmpC nitrocefin hydrolysis, absorbance 480 nm, 0.0001% Triton; Potency, µM (series often up to 57.1 µM), most hits filed as inhibitors; 330,000 compounds, 0.52% hits; further: nearly all actives have a fitted effect of over 20% in size
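20 mM phosphate pH 7.0 + 0.01% (detergent screen) or 0.0001% Triton X-100; 5.3 nM AmpC reagent; cpd preinc 15 min RT; nitrocefin (800 uM stock) to start; A480 q20 s × 4 min; Activity was normalised to no-enzyme and no-compound control wells.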
AMA1-RON2 inh: disrupts binding of P. falciparum AMA1 to RON2; AlphaScreen AMA1-biotinylated RON2 peptide binding; Potency, µM (top dose mostly 58.2 µM), actives largely listed as inhibitors; 360,000 compounds, 0.2% hits; further: nearly all actives have a fitted effect of over 45% in size
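AMA1 (3D7) with his tag at 25 nM final met compounds first, then biotinylated RON2 peptide at 25 nM; detection used donor plus acceptor beads, 10 µg/mL apiece, read by AlphaScreen after 30 min at room temperature.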
Each line names hits and unclear results; the compound was inactive in the other large screens. Most compounds without a hit are left out; they make up all but 1.4% or so of the library. Unless noted, the call rests on the fitted dose curve; in most records, active means well fitted curve in the direction sought with a large enough effect; inconclusive means small, poorly fitted or top-dose-only effect, or another doubt; inactive means no such curve, though single readings can be large; an effect the other way counts as inactive or inconclusive.

N=C1C(c2nc3ccccc3s2)=C(O)CN1NC(=O)c1ccccc1[N+](=O)[O-]	none
CCOC(=O)Cn1c(=O)oc2cc(S(=O)(=O)N3CCn4c3nc3ccccc34)ccc21	AmpC no deterg 22.4µM
Cc1c(C(=O)NCC2CCCN(C)C2)cnn1-c1ncc2c(n1)-c1ccccc1CCC2 (stereo not drawn)	none (no result: AmpC inh detg, SARS PLpro yeast, AmpC no deterg, AMA1-RON2 inh)
Cn1cc(CN2CCOc3ccc(C(O)C4CCCCC4)cc3C2)cn1 (stereo not drawn)	none (no result: AmpC inh detg, SARS PLpro yeast, AmpC no deterg, AMA1-RON2 inh)
Oc1ccccc1C=NNC(=S)NC1CC2C=CC1C2 (stereo not drawn)	Vaccinia Venus inconclusive, Vaccinia mCherry inconclusive (no result: AmpC inh detg, SARS PLpro yeast, AmpC no deterg)
O=C(Cc1cccs1)Nc1cccc(-c2nc3cc4ccccc4cc3[nH]2)c1	Vaccinia Venus 10µM, Vaccinia mCherry inconclusive
CCOC(=O)c1c2c(n(-c3ccc(OC)cc3)c1C)C(=O)C(=O)c1ccccc1-2	Vaccinia Venus 4.47µM, Vaccinia mCherry 2.82µM, AMA1-RON2 inh inconclusive (no result: AmpC inh detg, SARS PLpro yeast, AmpC no deterg)
O=C(CSC1=Nc2ccccc2C2=NC(Cc3ccccc3)C(=O)N12)Nc1cccc(Cl)c1 (stereo not drawn)	Vaccinia mCherry inconclusive (no result: SARS PLpro yeast, AmpC no deterg, AMA1-RON2 inh)
O=C(NCCc1ccccc1Cl)c1ccc2c(=O)n(-c3ccccc3)c(=O)[nH]c2c1	none (no result: SARS PLpro yeast, AmpC no deterg, AMA1-RON2 inh)
COc1ccccc1CN1CCCC(n2cc(C(=O)N3CCCCC3)nn2)C1 (stereo not drawn)	none (no result: AmpC inh detg, SARS PLpro yeast, AmpC no deterg, AMA1-RON2 inh)
CC(=O)Oc1ccc(C2=Cc3ccc(OC(C)=O)cc3OC2C)cc1 (stereo not drawn)	Vaccinia mCherry 10µM (no result: AmpC inh detg, SARS PLpro yeast, AmpC no deterg)
Cc1ccc2nc3sc(C(=O)Nc4ccc(N5CCOCC5)cc4)c(N)c3cc2c1	AmpC no deterg 0.35µM (no result: Vaccinia Venus, Vaccinia mCherry, AMA1-RON2 inh)
COc1ccc(CCNC(=O)c2ccc3c(c2)OCO3)cc1	AmpC inh detg inconclusive
O=C(Nc1cccc(-c2ccc(N3CCOCC3)nn2)c1)c1cccc(Cl)c1	none (no result: AmpC inh detg, SARS PLpro yeast, AmpC no deterg)
CCS(=O)(=O)N1CCc2cc(C(=O)N3CCN(c4cccc(C(F)(F)F)c4)CC3)ccc21	none (no result: SARS PLpro yeast, AmpC no deterg, AMA1-RON2 inh)
Cc1ccc(CN2CCN(/N=C/c3ccc(C)s3)CC2)cc1	AmpC inh detg inconclusive, AMA1-RON2 inh 25.1µM
NS(=O)(=O)c1ccc(CCNC(=O)CCCCCn2c(=S)[nH]c3ccc(Br)cc3c2=O)cc1	AmpC inh detg inconclusive, AmpC no deterg 17.8µM
CN(c1cccc(NC(=O)Nc2cccc(Cl)c2)c1)S(C)(=O)=O	Vaccinia Venus inconclusive (no result: Vaccinia mCherry)
CCC(=O)N1CCc2cc(S(=O)(=O)CCC(=O)Nc3ccc(Cl)c(C(F)(F)F)c3)ccc21	Vaccinia Venus 7.94µM, Vaccinia mCherry 5.01µM (no result: SARS PLpro yeast, AmpC no deterg, AMA1-RON2 inh)
O=C1N[C@@H](Cc2ccccc2)COC(=O)[C@@H](Cc2ccc(F)cc2)CC/C=C/C[C@H]1CC(=O)N(CCO)Cc1ccccc1	Vaccinia Venus 11.2µM, Vaccinia mCherry inconclusive (no result: AmpC inh detg)
COc1ccc(CCNC(=O)CSc2n[nH]c(N)n2)cc1	AmpC inh detg 100µM, Vaccinia mCherry inconclusive
CC(C)(CNC(=O)c1cnn(-c2ncc3c(n2)-c2ccccc2CCC3)c1C1CC1)N1CCOCC1	none (no result: AmpC inh detg, SARS PLpro yeast, AmpC no deterg, AMA1-RON2 inh)
Cc1ccc(-c2nc(=Nc3ccccc3)sn2-c2ccccc2)cc1	Vaccinia Venus inconclusive, Vaccinia mCherry 14.1µM (no result: AmpC inh detg, SARS PLpro yeast, AmpC no deterg, AMA1-RON2 inh)
CO/N=C(/C(=O)N[C@@H]1C(=O)N2C(C(=O)O)=CCS[C@H]12)c1cnc(N)s1	AmpC inh detg 50.1µM (no result: Vaccinia Venus, Vaccinia mCherry, AMA1-RON2 inh)
COc1ccc(C2=C/C(=C\c3ccc(OC(C)=O)cc3)C(=O)O2)cc1	none
Nc1ncn(C2O[C@H](CO)[C@@H](O)[C@H]2O)c(=O)n1 (stereo partly drawn)	AmpC inh detg inconclusive (no result: Vaccinia Venus, Vaccinia mCherry, SARS PLpro yeast, AMA1-RON2 inh)
COC(=O)c1ccc(C(=O)NCC2Cc3cccc(-c4ccc(C(=O)OC)cn4)c3O2)cc1 (stereo not drawn)	none (no result: AmpC inh detg, SARS PLpro yeast, AmpC no deterg, AMA1-RON2 inh)
O=C(NCC1CC1)c1ccc2nc(-c3ccoc3)c(-c3ccoc3)nc2c1	none (no result: AmpC inh detg, SARS PLpro yeast, AmpC no deterg, AMA1-RON2 inh)
Brc1cc2c(cc1CN1CCN(c3ccccc3)CC1)OCCO2	Vaccinia mCherry inconclusive, AMA1-RON2 inh 7.94µM
CCCCN(CCCC)CCn1cnc2c([nH]c3ccc(OC)cc32)c1=O	AmpC inh detg inconclusive, AmpC no deterg 20µM
O=[N+]([O-])c1ccc(-c2nc(Cl)c3c(n2)CCCC3)o1	Vaccinia Venus inconclusive, Vaccinia mCherry 11.2µM (no result: AmpC inh detg, SARS PLpro yeast, AmpC no deterg)
O=C(Nc1ccc(F)cc1)c1nc[nH]c1C(=O)Nc1ccccc1[N+](=O)[O-]	AmpC inh detg inconclusive
COc1cccc(/C=N/Nc2nc(Nc3ccc([N+](=O)[O-])cc3)nc(N3CCCC3)n2)c1O	Vaccinia mCherry 4µM, SARS PLpro yeast inconclusive

Source: PubChem (National Center for Advancing Translational Sciences (NCATS))
